Screens deposited in PubChem BioAssay by Broad Institute.
miR122 inh: miR-122 Renilla sensor signal increase in Huh7, primary screen, miR-122 inhibitor project, cell-based, single point, plate reader | AID 602342, 2012 | activation (reporter increase), % at 12.5 µM | Huh7 miR-122 Renilla luciferase sensor, 48 h; neutral wells = 0, positive control = 100 | actives 0.3% (n = 340,000);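 active means mean replicate activation score at least 90 and every replicate individually at or above 90; inconclusive means only one of the two criteria met; inactive means neither criterion met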;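 further: higher luciferase means less miR-122 activity so hits act as miR-122 inhibitors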
INS-1E GSIS act: GLuc luminescence reporter in INS-1E cells, primary screen for activators of glucose-dependent secretion of insulin | INS-1E GLuc reporter insulin secretion, 2-3 h | activation, % at 16.6 µM | actives 0.61% (n = 370,000) | AID 743287, 2014;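 active means lowest replicate activation of at least 40%, so every replicate reaches that level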;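 further: 0% = median of neutral control wells and 100% = median of IBMX positive control wells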
Wnt act: Wnt/beta-catenin pathway activators, primary screen, cell-based, plate reader, single point; actives 1.2% (n = 300,000); Wnt/beta-catenin reporter cell assay, activator; activation, % at 9.35 µM; in the data active means activation above about 30%, passing the limit was not always enough; inconclusive means no clear call, values can overlap the other calls;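 further: 0% = neutral control wells and 100% = positive control wells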
DYRK1A inh: rat Dyrk1A kinase inhibitors, primary screen, biochemical, single point, plate reader; ADP-Glo luminescence, NFATc1 peptide; actives 0.43% (n = 310,000); inhibition, % at 12.5 µM; AID 504441, 2011; Dual specificity tyrosine-phosphorylation-regulated kinase 1A (Rattus norvegicus), Q63470;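 further: plate controls were vehicle with enzyme for no effect and no enzyme for full effect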
MITF act: activators of MITF-driven TRPM1 promoter reporter, primary screen, cell-based, SK-MEL-5, luciferase, single point; activation, % at 12.5 µM; SK-MEL-5 TRPM1-promoter luciferase, 24 h; % of positive control, neutral wells = 0; AID 588334, 2011; actives 0.75% (n = 300,000);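 active means mean activation of at least 80% with every replicate also reaching 80%; inconclusive means mean reaches 80% but some replicate falls short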;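 further: 0% = neutral control wells and 100% = parthenolide positive control wells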
NSD2 inh: NSD2 histone methyltransferase inhibitors, primary screen, biochemical, AlphaScreen, single concentration, set 2. Histone-lysine N-methyltransferase NSD2 (Homo sapiens), O96028. NSD2 peptide methylation, 120 min. inhibition, % at 12.5 µM. actives 0.54% (n = 310,000). AID 743445, 2014
Target sequence (O96028 whole entry, looked up): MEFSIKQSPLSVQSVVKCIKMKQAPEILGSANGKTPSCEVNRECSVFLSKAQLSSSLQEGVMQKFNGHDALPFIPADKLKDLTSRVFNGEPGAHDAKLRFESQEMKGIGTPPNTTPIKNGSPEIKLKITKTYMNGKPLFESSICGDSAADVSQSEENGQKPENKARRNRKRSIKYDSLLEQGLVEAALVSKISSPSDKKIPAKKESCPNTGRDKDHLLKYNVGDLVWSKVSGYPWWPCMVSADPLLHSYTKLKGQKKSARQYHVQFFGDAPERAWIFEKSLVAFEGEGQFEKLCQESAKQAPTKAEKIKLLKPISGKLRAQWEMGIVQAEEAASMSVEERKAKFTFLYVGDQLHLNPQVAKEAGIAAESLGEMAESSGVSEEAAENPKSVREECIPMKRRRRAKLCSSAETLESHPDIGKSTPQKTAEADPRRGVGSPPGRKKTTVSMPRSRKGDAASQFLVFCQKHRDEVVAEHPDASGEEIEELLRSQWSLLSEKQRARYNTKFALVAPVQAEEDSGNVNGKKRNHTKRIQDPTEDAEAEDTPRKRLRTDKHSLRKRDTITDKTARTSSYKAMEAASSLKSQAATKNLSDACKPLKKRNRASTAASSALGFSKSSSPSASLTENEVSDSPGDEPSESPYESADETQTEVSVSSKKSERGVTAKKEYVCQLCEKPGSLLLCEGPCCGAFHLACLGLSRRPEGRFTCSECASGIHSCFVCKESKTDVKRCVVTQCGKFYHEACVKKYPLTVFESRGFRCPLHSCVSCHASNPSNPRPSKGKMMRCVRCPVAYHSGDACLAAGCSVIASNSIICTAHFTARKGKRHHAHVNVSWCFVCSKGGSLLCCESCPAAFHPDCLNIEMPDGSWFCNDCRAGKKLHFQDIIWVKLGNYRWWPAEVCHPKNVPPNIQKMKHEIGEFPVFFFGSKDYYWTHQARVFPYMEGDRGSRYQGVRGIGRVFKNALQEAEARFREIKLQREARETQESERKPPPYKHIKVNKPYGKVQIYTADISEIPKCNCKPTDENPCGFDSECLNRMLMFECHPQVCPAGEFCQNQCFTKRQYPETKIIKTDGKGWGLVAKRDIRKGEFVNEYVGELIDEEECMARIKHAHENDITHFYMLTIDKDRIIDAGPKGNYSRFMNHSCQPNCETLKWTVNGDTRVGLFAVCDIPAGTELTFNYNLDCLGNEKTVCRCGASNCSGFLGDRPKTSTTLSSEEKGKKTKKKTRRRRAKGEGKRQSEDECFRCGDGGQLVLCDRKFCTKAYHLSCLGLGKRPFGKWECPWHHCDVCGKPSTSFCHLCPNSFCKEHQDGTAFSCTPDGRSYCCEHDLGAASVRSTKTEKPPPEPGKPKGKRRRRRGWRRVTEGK
Dyrk1A artifact: ADP-Glo luciferase interference without Dyrk1A, dose response, artefact control for Dyrk1A inhibitor project, biochemical, luminescence, cherry-pick, set 02. shares compounds with DYRK1A inh. ADP-Glo luciferase artifact assay, no Dyrk1A. AC50, µM (titrated, usually from 12 µM), for inactives: at the top dose activity change, negative = inhibition. 1,300 tested, under 10 active;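 active means fitted half-maximal dose AC50 no more than ten times the top valid tested dose, with luminescence dropping as dose rises; inconclusive means poor fit, or flat fit with 30 to 70% inhibition; inactive means the rest, signal increases included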
The depositor's hits bear a star; [ ] = another dose, or the depositor's remark. Most compounds without a hit are left out; they make up all but 2.4% or so of the library. Unless noted, no stated cut-off is given here; in the data, active means inhibition above about 50%; inactive means the rest.

CCOC(=O)CSC1=NC(=O)/C(=C\c2ccc(OC(C)=O)cc2)S1 was read as INS-1E GSIS act -10, DYRK1A inh 86*, MITF act -78, NSD2 inh -8 and Dyrk1A artifact 9%.
Screening CCCN(CCC)CCNC(=O)c1cc2c(=O)n(C)c3ccccc3c2n1C returned miR122 inh 3, INS-1E GSIS act 22, Wnt act 2, DYRK1A inh 70*, MITF act 11 and Dyrk1A artifact 10%.
Screening COc1ccc(NC(=O)Nc2ccc3c(c2)C(=O)N([C@@H](C)CO)C[C@H](C)[C@H](CN(C)C(=O)Nc2ccccc2)O3)cc1 returned miR122 inh -3[16.7 µM] and INS-1E GSIS act 13.
Cc1occc1C(=O)/C(C#N)=C/c1ccc(O)c(Br)c1 was read as miR122 inh -4, INS-1E GSIS act -52, Wnt act -2, DYRK1A inh 67*, MITF act 18, NSD2 inh 6 and Dyrk1A artifact 7%.
Screening Cc1noc(C)c1NC(=O)N(C)C[C@@H]1Oc2ccc(NC(=O)CCCCCC(=O)Nc3ccccc3N)cc2C(=O)N([C@@H](C)CO)C[C@H]1C returned INS-1E GSIS act 8.
For Cc1ccc(C(=O)N/N=C2\CCc3ccccc32)c(C)c1 the results were miR122 inh 7, INS-1E GSIS act 12, Wnt act 12, DYRK1A inh 1, MITF act 57 and NSD2 inh 2.
Screening Cc1ccc(NC(=S)Nc2ccc3cn[nH]c3c2)cc1 returned INS-1E GSIS act -3, Wnt act 17, DYRK1A inh 63*, MITF act 13, NSD2 inh 3 and Dyrk1A artifact 12%.
CCNC(=O)[C@H]1[C@H](CO)[C@H]2Cn3c(ccc(C4=CCCCC4)c3=O)[C@H]2N1Cc1ccccc1F was read as miR122 inh 2[16.7 µM] and INS-1E GSIS act 2.
Screening COCCN=C1N[C@@H](c2cccc(C(F)(F)F)c2)C(C(=O)OC)=C(C)N1Cc1ccccc1 returned INS-1E GSIS act -4, Wnt act -1, DYRK1A inh 57*, MITF act -1 and Dyrk1A artifact 8%.
For Cc1ccc2c(c1)C(=C(C#N)C#N)CCN2 the results were INS-1E GSIS act -7, Wnt act -16, DYRK1A inh 61*, MITF act -6, NSD2 inh 1 and Dyrk1A artifact 9%.
Cc1ccc(C(=O)Nc2nccs2)cc1 was read as miR122 inh -2, INS-1E GSIS act 9, Wnt act 10, MITF act 28 and NSD2 inh -1.
Screening CN(C)CCCNC(=O)[C@@H]1[C@@H](CO)[C@@H]2Cn3c(ccc(-c4cccc(F)c4)c3=O)[C@H]1N2 returned INS-1E GSIS act 37.
Screening COC(=O)c1cc(NC(=O)Nc2cccc(Cl)c2)ccc1Cl returned miR122 inh 4, INS-1E GSIS act -18, Wnt act 1, DYRK1A inh 53*, MITF act 33 and Dyrk1A artifact 10%.
`C[C@H](CO)N1C[C@H](C)[C@H](CN(C)Cc2ccc(-c3ccccc3)cc2)Oc2ccc(NC(=O)CCCN(C)C)cc2CC1=O` gave miR122 inh 3[16.7 µM] and INS-1E GSIS act -5.
`Nc1nc(N)nc(-c2ccc(Cl)c(Cl)c2)n1` gave miR122 inh 3, INS-1E GSIS act -2, Wnt act 38*, DYRK1A inh 84*, MITF act 71 and Dyrk1A artifact 7%.
`O=C(Nc1ccc2oc(-c3ccccc3)nc2c1)c1ccc2c(c1)OCCO2` gave miR122 inh -5, Wnt act 7, DYRK1A inh 5, MITF act 20 and NSD2 inh 0.
For CO[C@H]1CN(C)C(=O)c2ccc(NC(=O)NC(C)C)cc2OC[C@H](C)N(C(=O)C2CCC2)C[C@@H]1C the results were INS-1E GSIS act 8.
For COCCNC(=O)c1cc2c(=O)n3cccc(C)c3nc2n1C the results were miR122 inh -2, INS-1E GSIS act -9, Wnt act -3, DYRK1A inh -5 and MITF act 2.
For N#Cc1c2ccc(O)cc2n2ccccc12 the results were INS-1E GSIS act 27, Wnt act 4, DYRK1A inh 87*, MITF act 3, NSD2 inh -4 and Dyrk1A artifact 8%.
For CCOC(=O)C1=C(C)OC(N)=C(C#N)C1c1ccc(O)c(OC)c1 (centres undefined) the results were miR122 inh -1, Wnt act -5, DYRK1A inh 51* and Dyrk1A artifact 11%.
Screening CCO/C(=C/c1sc2ccc(OC)cc2[n+]1CCCS(=O)(=O)[O-])CC returned Wnt act -4, DYRK1A inh 57*, NSD2 inh 2 and Dyrk1A artifact 9%.
`O=C1Nc2ccccc2SC1=Cc1ccccc1` gave Wnt act inconclusive and NSD2 inh 0.
CNC[C@H]1Oc2cc(C#Cc3cccnc3)ccc2S(=O)(=O)N([C@@H](C)CO)C[C@@H]1C was read as miR122 inh 6[16.7 µM] and INS-1E GSIS act -13.
COc1cc(-c2nc3ccccc3s2)ccc1O was read as miR122 inh 0, DYRK1A inh 77*, MITF act 15 and Dyrk1A artifact 8%.
`CO[C@H]1CN(C)C(=O)c2cc(NC(=O)Cc3ccccc3)ccc2OC[C@@H](C)NC[C@@H]1C` gave INS-1E GSIS act 17.
For CC1CCN(CCCNC(=O)c2coc3nc4ccccc4nc23)CC1 the results were DYRK1A inh 44 and MITF act 6.
Screening COc1cc(/C=C2\SC(=S)N(NC(=O)c3cccc(O)c3)C2=O)ccc1O returned INS-1E GSIS act -19, Wnt act 1, DYRK1A inh 61*, MITF act -12, NSD2 inh 28 and Dyrk1A artifact 5%.
NNc1nccc(Nc2ccccc2C(=O)O)n1 was read as miR122 inh -7, Wnt act -3, DYRK1A inh 84*, MITF act 6, NSD2 inh -5 and Dyrk1A artifact 9%.
Screening O=C1CCCC2=C1Sc1ccccc1N2 returned miR122 inh 2, Wnt act 15, DYRK1A inh 57*, NSD2 inh 2 and Dyrk1A artifact 8%.
